The results in this text go back to PubChem BioAssay AID1159606 (Sanford-Burnham Center for Chemical Genomics, 2016).

The structures appear in SMILES notation. Hit rate of the full screen: of about 360,000 compounds, about 7,300 (2%) were called active. Rule as the data show it: active = inhibition above about 50%; inactive = the rest. What follows is part of a selection rich in actives, with near analogues and random picks from the rest.

This experiment is described as follows: blockers of TWEAK-induced Fn14 reporter activity – luciferase reporter cells, uHTS, primary screen (AID 1159606). The settings on record: TWEAK-stimulated Fn14 reporter cells, luciferase luminescence, 8 h; at 10 µM; stronger effect = higher value. (In general: In a reporter assay the amount or activity of a reporter protein is the signal.)
As for `CCOC(=O)N1C(=O)C[C@](Sc2ccc(C)cc2)(C(=O)OC)[C@H]1c1ccccc1`, the inhibition (in general, the relative decrease from the control value, in per cent) is 14.7% (inactive).

For `O=C(/C=C/[C@H]1O[C@@H](n2cnc3c(NC(=O)c4ccccc4)ncnc32)[C@H](O)[C@@H]1O)NCc1ccccc1`, the inhibition was -7.74% (inactive).

`CCCCCn1nnnc1C1c2ccccc2C(=O)N1Cc1ccco1` (stereo not drawn): the inhibition was 16.5% (inactive).

With `COc1ccc(NC(=O)C2C3CCC(O3)C2C(=O)O)cc1OC` (stereo not drawn), the inhibition is 2.27% (inactive).

For the compound `COc1ccc(N2C(=O)CCC(C(=O)Nc3ccccn3)C2c2ccc(OC)c(OC)c2)cc1` (stereo not drawn), the inhibition is 2.83% (inactive).

As to `CC(C)=CC(=O)Nc1nnc(-c2ccc(F)cc2)s1`, the inhibition is -55.7% (inactive).

In the case of `CCc1nc2ccc(C(=O)Nc3cccc(OC)c3)cn2c1N(CCC(C)C)CCN(C)C`, the inhibition was 15.5% (inactive).

As to `CS(=O)(=O)N(Cc1ccccc1)c1ccc(C(=O)NN=C2CCCCCC2)cc1`, the inhibition was -6.55% (inactive).

Consider `CCn1c(/C=C/c2ccc([N+](=O)[O-])o2)nc2ccccc2c1=O`, for which the inhibition was 63.4% (active).

For the compound `COc1ccc(CNC(=O)c2cc(C(=O)C3CC3)c[nH]2)cc1`, the inhibition was -10.9% (inactive).

With `C[C@H](CO)N1C[C@H](C)[C@H](CN(C)C(=O)c2ccncc2)OCc2ccccc2-c2c(n(C)c3ccccc23)C1=O`, the inhibition was 2.05% (inactive).

`C[C@H]1[C@H]2c3nc4ccccc4n3C[C@H]1ON2C1CCCCC1`: the inhibition was -8.66% (inactive).

For `C#CCNC(=O)C1=C[C@@H](c2ccccc2)[C@H](CCCO)[C@@H](OCC)O1`, the inhibition is 4.59% (inactive).

Take `C=CCN(C(=O)Nc1ccc2c(c1)nc(C)n2C)c1ccccc1`: the inhibition was -7.06% (inactive).

For `Cc1nc(SC(C)C)[nH]c(=O)c1Cc1ccccc1`, the inhibition was 3.45% (inactive).

Take `Cc1nc2nc(SCC(=O)c3ccccc3)[nH]c2cc1Br`: the inhibition is -4.34% (inactive).

In the case of `CC(=O)c1c(C)oc2ccc(NS(=O)(=O)c3ccc(C(=O)O)cc3)cc12`, the inhibition is 3.85% (inactive).

As to `CC(C)C[C@H]1CNC(=O)C(=O)N1C[C@@H]1CCCN1C[C@H](Cc1ccccc1)N1C[C@H](CC(C)C)N(CC2CCCCCC2)C(=O)C1=O`, the inhibition is 5.6% (inactive).

`O=C1CC[C@@H](C(=O)N2CSC[C@@H]2C(=O)Nc2ccc(C(F)(F)F)cc2)N1`: the inhibition is 22.5% (inactive).

Take `Cc1ccccc1C(CC(=O)c1cccs1)C(C#N)C#N` (stereo not drawn): the inhibition was 83.8% (active).

Consider `Cn1c(=O)oc2cc(S(=O)(=O)N3CCC(C(=O)Nc4ccc(OC(F)(F)F)cc4)CC3)ccc21`, for which the inhibition is -4.22% (inactive).

On to `O=C(c1ccccc1)N1CCN(c2cc(-c3ccccc3)nc3cc(-c4cccc(Cl)c4)nn23)CC1`, for which the inhibition was 50.7% (active).

Consider `CCOC(=O)[C@]12CCC=C1N(Cc1ccco1)C(=O)[C@H](CC(=O)N1CCSCC1)C2`, for which the inhibition was 13.3% (inactive).

Consider `O=C(c1ccc(F)cc1)n1c(=S)nc2ccccn21`, for which the inhibition was 78.2% (active).

As to `CC(=O)N1CCN(S(=O)(=O)c2cccc(C(=O)NC3CCC(C)CC3)c2)CC1` (stereo not drawn), the inhibition is 3.88% (inactive).

As to `Cc1ccnc(SCCn2c(N(C)Cc3ccccc3)nc3c2c(=O)n(C)c(=O)n3C)n1`, the inhibition was -11.8% (inactive).

Consider `O=C(Nc1cccc(Cl)c1)C1CCCN(c2cnccn2)C1` (stereo not drawn), for which the inhibition was -12.7% (inactive).

On to `Cc1cccc(-n2c(=O)c3c(C)c(C)sc3n(CC(N)=O)c2=O)c1`, for which the inhibition was 21.1% (inactive).

As to `CC1CCCC(C)N1C(=O)COC(=O)c1ccccc1C(=O)c1ccccc1` (stereo not drawn), the inhibition was 3.29% (inactive).

Consider `O=C(Cc1ccc(Cl)cc1)NC1CCS(=O)(=O)C1` (stereo not drawn), for which the inhibition was -0.04% (inactive).

For the compound `CC(C)Nc1ccc(-n2nc3ccccc3[n+]2[O-])cc1`, the inhibition was 62.4% (active).

Consider `Cc1ccc(C(=O)Nc2ccc3c(c2)OCCO3)cc1S(=O)(=O)N1CCOCC1`, for which the inhibition was -15.2% (inactive).

For `CC(NC(=O)COC(=O)Cn1cc(C(F)(F)F)ccc1=O)c1ccccc1` (stereo not drawn), the inhibition is 19.7% (inactive).

`O=C(Nc1ccc2c(c1)CCC2)c1cccc(S(=O)(=O)Nc2ccccc2Cl)c1`: the inhibition is 25.9% (inactive).

For the compound `O=C1/C(=C\c2ccccc2Cl)SC(=S)N1CCC(=O)N1CCCc2ccccc21`, the inhibition was 3.74% (inactive).

With `Cc1ccccc1-n1nnc2c(=O)oc3ccccc3c21`, the inhibition is -3.42% (inactive).

On to `COc1cc(NC(=O)c2ccccc2NS(=O)(=O)c2ccc(Cl)s2)cc(OC)c1`, for which the inhibition is 72.6% (active).

With `COCc1nnc(NC(=O)c2ccc3c(c2)OCO3)s1`, the inhibition is 14.7% (inactive).

Regarding `Clc1ccc2nc(-c3ccccc3)nc(C(Cl)Cl)c2c1`, the inhibition is 54.4% (active).

As for `CC(CO)NCC12CC3CC(CC(C3)C1)C2` (stereo not drawn), the inhibition is 13.3% (inactive).

As to `CCN1/C(=C\c2ccc3ccccc3[n+]2CC)Sc2cc(C)ccc21`, the inhibition is 57.2% (active).

For `O=C(NCCc1ccccn1)c1cc(C(=O)C2CCCCC2)c[nH]1`, the inhibition was 4.9% (inactive).

Regarding `CC1(C)CC(=O)c2cnc3nc4ccccc4n3c2C1`, the inhibition is 6.24% (inactive).

Consider `CC(C)(C)NC(=O)CN(C(=O)c1csnn1)c1ccccc1-c1ccccc1`, for which the inhibition was -13.7% (inactive).

Regarding `NS(=O)(=O)c1cccc(NC(=O)COC(=O)c2cc([N+](=O)[O-])ccc2N2CCCC2)c1`, the inhibition is -16.4% (inactive).

On to `Nc1nc2c(Br)ccc(Br)c2cc1C(=O)NCCc1ccccc1`, for which the inhibition is 14.3% (inactive).

`CCOc1c2ccc(C(=O)NCc3ccc4c(c3)OCO4)cc2nn1C`: the inhibition is -1.73% (inactive).

`CCOc1ccc(CCNC(=O)COC(=O)C2CCN(c3ccc(C(F)(F)F)cn3)CC2)cc1OCC`: the inhibition was 6.43% (inactive).

`COc1ccccc1C(=O)NC(=S)Nc1ccc(N2CCOCC2)cc1`: the inhibition is -34.2% (inactive).

`CCOc1c(Nc2cccc(Cl)c2)c(=O)c1=O`: the inhibition was 6.24% (inactive).

`CCSc1nsc(NC(=O)Nc2cccc(C(C)=O)c2)n1`: the inhibition is 87.9% (active).

As to `Cc1cccc(NC(=O)c2nc(S(=O)(=O)Cc3ccccc3)ncc2Cl)c1`, the inhibition is 75.7% (active).

Turning to `CCOC(=O)/C(=N\Nc1ccccc1[N+](=O)[O-])c1csc(Nc2ccccc2)n1`, the inhibition is 8.54% (inactive).

Consider `CC1=CC(=C(C#N)c2nc3ccccc3s2)C=C(C)N1c1ccc(F)cc1F`, for which the inhibition is 55.1% (active).

With `Cc1ccc(NNC(=O)C2CCC2)cc1C`, the inhibition is -5.21% (inactive).

As for `C=CCn1c(C)cc(C2=NNC(=NCC)SC2)c1C`, the inhibition is 107% (active).

As for `CCc1ccccc1N1CN(Cc2ccco2)CNC1=S`, the inhibition is -34% (inactive).

Turning to `CCOC(=O)N1CCN(C(c2ccnc3ccccc23)c2nnnn2-c2c(C)cccc2C)CC1` (stereo not drawn), the inhibition is 8.32% (inactive).

Turning to `N#Cc1ccsc1NC(=O)CN1CCCCC1`, the inhibition was -0.37% (inactive).

Turning to `Cc1ccc(C(=O)O/N=C(\N)c2ccccn2)cc1Cl`, the inhibition is 92.3% (active).

Turning to `CN(C)c1cccc(NC(=O)c2ccc(-c3ccc(F)c(F)c3)c3ccoc23)c1`, the inhibition was -36.6% (inactive).

Regarding `CC1CCN(C(=O)c2cccc(S(=O)(=O)N3CCCc4ccccc43)c2)CC1`, the inhibition was -0.65% (inactive).

Turning to `CCS(=O)(=O)N1Cc2ccccc2CC1C(=O)Nc1nc2ccc(F)cc2s1` (stereo not drawn), the inhibition was 21.8% (inactive).

Take `CCc1ccccc1NC(=O)/C(=C/c1ccccc1)c1ccccc1`: the inhibition was -19.8% (inactive).

On to `CC1CN(C(=O)CCC(=O)NCCCN2CCC(Cc3ccccc3)CC2)c2cc(Cl)ccc2O1` (stereo not drawn), for which the inhibition is -12.8% (inactive).

In the case of `COC(=O)[C@]12CCCCC=C1N(CCC1=CCCCC1)C(=O)[C@H](CC(=O)NCC1CCCCC1)C2`, the inhibition was 9.77% (inactive).

As for `CC(=O)N1C(C)c2ccccc2C(C)(C)CC12CCCCC2` (stereo not drawn), the inhibition is -11.4% (inactive).

Regarding `Cc1ccc(NC(=O)c2cc([N+](=O)[O-])ccc2Cl)c(O)c1`, the inhibition was 2.69% (inactive).

Consider `CCC(C)N(C(=O)CSc1nnnn1-c1ccccc1OC)C1CCS(=O)(=O)C1` (stereo not drawn), for which the inhibition is 14.9% (inactive).

Turning to `Cc1cccc(OCC(=O)NCC(=O)N/N=C/c2ccc(N(C)C)cc2)c1`, the inhibition is -4.48% (inactive).

`COc1ccc(-c2noc(CNC(=O)C(C)Oc3ccccc3)n2)cc1` (stereo not drawn): the inhibition is -2.29% (inactive).

In the case of `CCOc1ccc(-n2c(SC(C)C(=O)OC)nc3c(c2=O)SCC3)cc1` (stereo not drawn), the inhibition is 1.38% (inactive).

In the case of `COc1ccc2cc(C(=O)NCC3CCCO3)[nH]c2c1` (stereo not drawn), the inhibition is -11.1% (inactive).

As to `Cc1ccc(Cc2c(-c3ccccc3)nc3ccc(Cl)cn23)cc1`, the inhibition is -20.8% (inactive).

For `COc1ccc(Cl)cc1NC(=O)COC(=O)C(CC(C)C)N1C(=O)C2CC=CCC2C1=O` (stereo not drawn), the inhibition was -4.03% (inactive).

Regarding `O=C1NC[C@H](Cc2ccc(O)cc2)N(C[C@@H]2CCCN2C[C@H](Cc2ccccc2)N2C[C@H](Cc3ccccc3)N(CC3CCCCC3)C(=O)C2=O)C1=O`, the inhibition is -9.41% (inactive).

As for `CC1CN(c2cc(=O)n(Cc3ccc(F)cc3)c(=O)[nH]2)CC(C)O1` (stereo not drawn), the inhibition was -5.29% (inactive).

On to `COc1ccccc1/C=C/C=N/n1c(-c2ccc(Cl)cc2Cl)n[nH]c1=S`, for which the inhibition is -13.9% (inactive).

`CCOC(=O)C1=C(C)N=c2s/c(=C\C(=O)OC)c(=O)n2C1c1ccc(OC)cc1` (stereo not drawn): the inhibition was 87.1% (active).

With `CC(C)(C)c1ccc(/C=C/C(=O)NCCCn2ccnc2)cc1`, the inhibition is 13.5% (inactive).

For the compound `CC(=O)c1ccc(N2Cc3ccccc3C2)cc1`, the inhibition is 50.8% (active).

As for `O=C1CSC(=S)N1c1ccc(Cl)c(Cl)c1`, the inhibition was 49.6% (inactive).

As to `COc1ccc(-n2nnnc2SCC(=O)NCc2cccs2)cc1`, the inhibition was -2.38% (inactive).

With `S=c1[nH]nc(/C=C/c2ccccc2)o1`, the inhibition is 9.4% (inactive).

As to `COc1ccc(NC(=O)ON=C2c3ccccc3-c3ccccc32)cc1`, the inhibition is 57.8% (active).

Turning to `COc1ccccc1CNC(=O)C1CCN(S(=O)(=O)c2ccc3c(c2)OCCO3)CC1`, the inhibition is 10.5% (inactive).

Take `Cc1oc2c(C)c3oc(=O)c(CC(=O)N[C@@H](CC(C)C)C(=O)N[C@@H](Cc4ccccc4)C(=O)O)c(C)c3cc2c1C`: the inhibition was -9.29% (inactive).

As to `C=CCn1c(CNS(=O)(=O)c2ccc(Br)cc2)nnc1SC`, the inhibition is 8.19% (inactive).
